Records with an inconclusive call do not appear. Entries that show only a call come without a potency. The source made the active and inactive calls. Unless noted, calls follow the shape of the dose curve; as a rule, active = well fitted curve in the direction sought with a large enough effect; inconclusive = small, poorly fitted or top-dose-only effect, or another doubt; inactive = no such curve, though single readings can be large; an effect the other way counts as inactive or inconclusive.
What was measured:
[1] = target: Pyruvate kinase (Leishmania mexicana) (UniProt Q27686); assay: qHTS Validation Assay for Inhibitors of Leishmania Mexicana Pyruvate Kinase (AID 945); conditions: purified L. mexicana pyruvate kinase, enzyme activity, E451W mutant enzyme; series mostly up to 57.5 µM
Sequence of Pyruvate kinase (Leishmania mexicana) (Q27686 2-499 E452W): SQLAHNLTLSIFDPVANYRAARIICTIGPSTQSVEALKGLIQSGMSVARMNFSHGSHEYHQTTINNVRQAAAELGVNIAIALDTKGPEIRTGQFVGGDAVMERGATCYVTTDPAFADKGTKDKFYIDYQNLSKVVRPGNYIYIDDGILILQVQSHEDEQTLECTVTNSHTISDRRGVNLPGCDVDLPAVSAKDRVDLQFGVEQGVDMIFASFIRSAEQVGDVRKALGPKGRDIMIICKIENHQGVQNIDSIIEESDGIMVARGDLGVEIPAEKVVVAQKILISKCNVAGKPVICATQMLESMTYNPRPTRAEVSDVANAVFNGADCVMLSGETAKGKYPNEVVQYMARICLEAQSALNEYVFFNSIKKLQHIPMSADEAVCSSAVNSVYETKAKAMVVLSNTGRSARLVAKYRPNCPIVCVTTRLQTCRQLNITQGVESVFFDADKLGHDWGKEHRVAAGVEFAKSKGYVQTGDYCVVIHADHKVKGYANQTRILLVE
Outline: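 The enzyme is a highly purified E451W mutant of LmPYK used at 0.2 nM. It converts 0.5 mM PEP and 0.1 mM ADP over 1 h at room temperature; product ATP is quantified by luciferase luminescence relative to DMSO controls.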

[2] = target: Peptidyl-prolyl cis-trans isomerase NIMA-interacting 1 (Homo sapiens) (UniProt Q13526); assay: qHTS Validation Assay to Find Inhibitors of Pin1 (AID 504536; active = well fitted inhibition curve with a large enough effect in the polarisation, with a control signal flat, not every such curve was filed as active; the % refers to the polarisation; also: potency is read from the fitted curve at half-maximal effect); conditions: Pin1 fluorescence polarization peptide binding assay; series mostly up to 57.5 µM
Sequence of Peptidyl-prolyl cis-trans isomerase NIMA-interacting 1 (Homo sapiens) (Q13526 whole entry, looked up): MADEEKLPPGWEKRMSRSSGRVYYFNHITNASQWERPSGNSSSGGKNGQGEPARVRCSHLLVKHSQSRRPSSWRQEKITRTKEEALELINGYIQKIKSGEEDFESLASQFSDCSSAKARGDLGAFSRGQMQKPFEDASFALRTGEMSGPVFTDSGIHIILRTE
Outline: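 Fluorescence polarization competition: compounds (titration) displace HiFluor-488-labeled Pin1-1b peptide from Pin1 (0.3 uM final) in pH 7.5 HEPES buffer with DTT, 10 min at room temperature; %Activity normalized to no-enzyme wells, curves fitted.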

[3] = target: Phosphoglycerate kinase, glycosomal (Trypanosoma brucei brucei) (UniProt P07378); assay: qHTS Validation Assay to Find Inhibitors of Phosphoglycerate Kinase (AID 504547); conditions: enzymatic PGK inhibition, coupled luminescence read-out; series mostly up to 57.5 µM; also: potency is read from the fitted curve at half-maximal effect
Outline: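 Inhibition of the enzyme is judged by a Kinase-Glo Plus luminescent signal following a one-hour incubation at room temperature. Because 1,3-BPG is unstable, it is made in situ by GAPDH at 100nM final; no-PGK wells define the baseline.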

[4] = target: Hexokinase-4 (Homo sapiens) + Glucokinase regulatory protein (Homo sapiens) (UniProt P35557+Q14397); assay: qHTS assay for inhibitors of recombinant human GCK-GKRP interaction: Diaphorase-coupled assay (AID 743205); conditions: G6PDH/diaphorase resorufin fluorescence; series mostly up to 57.5 µM
Outline: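 Signal derives from resorufin generated by diaphorase, linked to GCK turnover of glucose (5 mM) and ATP (0.4 mM). Enzyme complex was added after a 20-minute compound preincubation and monitored for 30 minutes.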

[5] = target: Glutaminase kidney isoform, mitochondrial (Homo sapiens) (UniProt O94925); assay: qHTS for Inhibitors of Glutaminase (GLS): LOPAC Validation (AID 624146); conditions: glutaminase enzyme activity inhibition; series mostly up to 46.1 µM;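 also: glutamate product detected by oxidase and peroxidase coupled Amplex red fluorescence gain; nearly all actives have a fitted effect of over 60% in size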
Outline: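 hKGA in 45 mM KH2PO4 (pH 8.2), 0.02% Tween-20 with compound, then 1mM L-Glutamine (stock as added) plus glutamate oxidase/HRP/Amplex red coupling mix. Fluorescence read initially and after 30 min at RT; signal change reflects glutamate formation.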

[6] = qHTS of Trypanosoma Brucei Inhibitors: LOPAC Validation (AID 624147); conditions: purified enzyme assay, luminescence, 45 min; series mostly up to 57.5 µM
Outline: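 Quantitative HTS: titrated library compounds versus trypanosomal pyruvate kinase in TEA buffer (pH 7.2) containing KCl, MgCl2, BSA and Tween-20. Reactions were initiated with ADP, 130 uM final. Kinase-Glo Plus luminescence was read after 45 min at RT.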

[7] = qHTS Assay for Identification of Small Molecule Antagonists for NFkB Signaling Pathway (AID 895; active = well fitted inhibition curve with a large enough effect in the signal ratio, with a control signal flat, not every such curve was filed as active; the % refers to the signal ratio; also: potency is read from the fitted curve at half-maximal effect); conditions: NFkB beta-lactamase reporter cells, FRET ratio 460/530; series mostly up to 38.3 µM
Outline: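 Beta-lactamase reporter read-out (460 and 530 nm emission ratio, 405 nm excitation, 2 hrs substrate loading RT) after 5 hr stimulation with 10 pM TNF alpha in compound-treated NFkB-bla ME-180 cells in low-serum medium.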

[8] = target: ATPase family AAA domain-containing protein 5 (Homo sapiens) (UniProt Q96QE3); assay: Validation screen for small molecules that inhibit ELG1-dependent DNA repair in human embryonic kidney (HEK293T) cells expressing luciferase-tagged ELG1 (AID 493107); conditions: HEK293T ELG1-luciferase level, luminescence, 5-fluorouridine co-treatment, 16 h; series mostly up to 46.1 µM; also: potency is read from the fitted curve at half-maximal effect; nearly all actives have a fitted effect of over 70% in size
Sequence of ATPase family AAA domain-containing protein 5 (Homo sapiens) (Q96QE3 whole entry, looked up, the tested form may be a part): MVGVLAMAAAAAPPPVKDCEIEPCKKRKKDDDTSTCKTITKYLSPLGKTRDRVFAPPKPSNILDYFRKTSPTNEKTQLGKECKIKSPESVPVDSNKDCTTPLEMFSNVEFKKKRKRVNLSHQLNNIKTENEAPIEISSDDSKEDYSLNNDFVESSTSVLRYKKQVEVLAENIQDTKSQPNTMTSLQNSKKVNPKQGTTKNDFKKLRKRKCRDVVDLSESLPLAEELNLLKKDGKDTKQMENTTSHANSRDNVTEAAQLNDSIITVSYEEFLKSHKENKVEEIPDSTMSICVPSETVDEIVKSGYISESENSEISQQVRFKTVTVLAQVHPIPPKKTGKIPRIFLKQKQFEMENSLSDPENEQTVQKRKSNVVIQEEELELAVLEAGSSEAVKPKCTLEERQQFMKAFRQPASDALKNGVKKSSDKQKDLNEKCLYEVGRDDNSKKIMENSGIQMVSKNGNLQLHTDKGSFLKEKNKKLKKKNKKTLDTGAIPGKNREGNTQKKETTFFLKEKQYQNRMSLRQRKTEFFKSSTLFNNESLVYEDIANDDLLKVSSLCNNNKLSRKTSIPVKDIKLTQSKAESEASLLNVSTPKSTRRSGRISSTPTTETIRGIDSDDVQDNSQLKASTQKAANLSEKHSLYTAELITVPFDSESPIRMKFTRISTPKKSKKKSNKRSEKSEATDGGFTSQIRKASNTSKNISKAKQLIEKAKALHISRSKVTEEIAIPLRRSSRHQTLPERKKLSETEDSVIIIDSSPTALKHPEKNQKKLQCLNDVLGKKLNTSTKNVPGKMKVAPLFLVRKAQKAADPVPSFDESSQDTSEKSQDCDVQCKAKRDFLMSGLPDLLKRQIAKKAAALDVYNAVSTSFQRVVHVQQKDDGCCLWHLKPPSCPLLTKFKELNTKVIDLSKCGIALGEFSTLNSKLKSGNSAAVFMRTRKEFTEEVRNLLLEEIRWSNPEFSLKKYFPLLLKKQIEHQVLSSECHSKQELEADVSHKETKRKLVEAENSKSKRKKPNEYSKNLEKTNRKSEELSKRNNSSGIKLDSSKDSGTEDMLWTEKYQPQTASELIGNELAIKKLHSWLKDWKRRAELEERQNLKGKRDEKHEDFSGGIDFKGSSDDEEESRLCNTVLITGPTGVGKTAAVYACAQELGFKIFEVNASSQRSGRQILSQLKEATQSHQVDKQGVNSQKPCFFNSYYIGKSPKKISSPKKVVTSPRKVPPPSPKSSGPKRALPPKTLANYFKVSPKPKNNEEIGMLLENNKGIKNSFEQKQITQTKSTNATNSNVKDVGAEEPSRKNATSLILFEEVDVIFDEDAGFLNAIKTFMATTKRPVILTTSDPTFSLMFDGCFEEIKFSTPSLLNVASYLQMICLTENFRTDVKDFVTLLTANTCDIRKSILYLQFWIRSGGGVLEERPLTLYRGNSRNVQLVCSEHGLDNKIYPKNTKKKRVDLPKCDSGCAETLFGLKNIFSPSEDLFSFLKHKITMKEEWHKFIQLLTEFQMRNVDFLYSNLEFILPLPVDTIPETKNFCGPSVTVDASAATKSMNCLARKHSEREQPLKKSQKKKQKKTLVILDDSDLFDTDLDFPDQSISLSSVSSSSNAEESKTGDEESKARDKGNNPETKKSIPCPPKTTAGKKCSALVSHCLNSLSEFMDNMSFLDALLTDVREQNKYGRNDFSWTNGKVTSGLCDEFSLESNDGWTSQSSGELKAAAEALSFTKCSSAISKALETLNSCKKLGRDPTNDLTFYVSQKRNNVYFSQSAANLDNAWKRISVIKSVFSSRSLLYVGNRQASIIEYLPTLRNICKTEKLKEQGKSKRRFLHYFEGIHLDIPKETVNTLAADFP
Outline: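 Luminescence from ONE-Glo, developed 30 min at room temperature, served as read-out of ELG1-luciferase levels. Beforehand, reporter HEK293T cells received 5-fluorouridine plus test compound for 16 hr at 37 °C.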

[9] = qHTS for Inhibitors of ATXN expression: Validation (AID 588378); conditions: cell-based ATXN2 expression reporter assay, luminescence; series mostly up to 57.1 µM; also: potency is read from the fitted curve at half-maximal effect; nearly all actives have a fitted effect of over 75% in size
Outline: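 After a 2 h attachment and 24 h compound incubation, HEK293-ATXN2-FFLuc wells are read for fluorescence at 405 nm excitation/525 nm emission as a viability measure, then for Bright-Glo luminescence reflecting ATXN2 expression.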

[10] = target: Tyrosyl-DNA phosphodiesterase 1 (Homo sapiens) (UniProt Q9NUW8); assay: Confirmation Assay for Inhibitors of Tyrosyl-DNA Phosphodiesterase (TDP1) (AID 489007); conditions: recombinant human TDP1 enzymatic activity, dose-response; also: potency is read from the fitted curve at half-maximal effect; nearly all actives have a fitted effect of over 40% in size
Sequence of Tyrosyl-DNA phosphodiesterase 1 (Homo sapiens) (Q9NUW8 whole entry, looked up): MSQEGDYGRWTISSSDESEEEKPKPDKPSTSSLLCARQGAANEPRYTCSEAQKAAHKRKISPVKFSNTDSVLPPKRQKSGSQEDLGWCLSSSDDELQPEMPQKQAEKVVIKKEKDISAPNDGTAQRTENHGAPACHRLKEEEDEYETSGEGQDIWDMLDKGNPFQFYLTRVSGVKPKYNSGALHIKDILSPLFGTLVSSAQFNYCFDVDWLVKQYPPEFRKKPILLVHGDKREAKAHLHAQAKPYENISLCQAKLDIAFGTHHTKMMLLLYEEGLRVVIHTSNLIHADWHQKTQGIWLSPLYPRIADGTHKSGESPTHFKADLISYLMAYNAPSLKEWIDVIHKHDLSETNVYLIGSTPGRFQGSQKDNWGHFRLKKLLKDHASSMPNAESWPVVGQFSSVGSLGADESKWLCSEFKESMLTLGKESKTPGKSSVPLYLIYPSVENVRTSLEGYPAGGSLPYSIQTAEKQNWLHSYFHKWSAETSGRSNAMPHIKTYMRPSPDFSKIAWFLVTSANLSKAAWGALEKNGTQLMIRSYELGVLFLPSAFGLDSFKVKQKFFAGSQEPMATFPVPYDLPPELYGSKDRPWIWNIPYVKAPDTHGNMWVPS
Outline: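 Tdp1 1 nM + cpd, 15 min RT; add biotin/phosphotyrosine-FITC oligo 15 nM, 5 min RT; add AS donor/acceptor beads 10 ug/ml, 10 min RT; read AlphaScreen. No-enzyme wells = max signal.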

[11] = target: Rap guanine nucleotide exchange factor 3 (Homo sapiens) (UniProt O95398); assay: Confirmatory qHTS for agonist of cAMP-regulated guanine nucleotide exchange factor 3 (EPAC1) (AID 1645881); conditions: EPAC1 Rap1B BODIPY-GDP exchange fluorescence, 100% = cAMP control response; series mostly up to 154 µM;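 also: EPAC1 catalysed release of BODIPY-GDP from Rap1B seen as fluorescence loss; nearly all actives have a fitted effect of over 75% in size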
Sequence of Rap guanine nucleotide exchange factor 3 (Homo sapiens) (O95398 whole entry, looked up): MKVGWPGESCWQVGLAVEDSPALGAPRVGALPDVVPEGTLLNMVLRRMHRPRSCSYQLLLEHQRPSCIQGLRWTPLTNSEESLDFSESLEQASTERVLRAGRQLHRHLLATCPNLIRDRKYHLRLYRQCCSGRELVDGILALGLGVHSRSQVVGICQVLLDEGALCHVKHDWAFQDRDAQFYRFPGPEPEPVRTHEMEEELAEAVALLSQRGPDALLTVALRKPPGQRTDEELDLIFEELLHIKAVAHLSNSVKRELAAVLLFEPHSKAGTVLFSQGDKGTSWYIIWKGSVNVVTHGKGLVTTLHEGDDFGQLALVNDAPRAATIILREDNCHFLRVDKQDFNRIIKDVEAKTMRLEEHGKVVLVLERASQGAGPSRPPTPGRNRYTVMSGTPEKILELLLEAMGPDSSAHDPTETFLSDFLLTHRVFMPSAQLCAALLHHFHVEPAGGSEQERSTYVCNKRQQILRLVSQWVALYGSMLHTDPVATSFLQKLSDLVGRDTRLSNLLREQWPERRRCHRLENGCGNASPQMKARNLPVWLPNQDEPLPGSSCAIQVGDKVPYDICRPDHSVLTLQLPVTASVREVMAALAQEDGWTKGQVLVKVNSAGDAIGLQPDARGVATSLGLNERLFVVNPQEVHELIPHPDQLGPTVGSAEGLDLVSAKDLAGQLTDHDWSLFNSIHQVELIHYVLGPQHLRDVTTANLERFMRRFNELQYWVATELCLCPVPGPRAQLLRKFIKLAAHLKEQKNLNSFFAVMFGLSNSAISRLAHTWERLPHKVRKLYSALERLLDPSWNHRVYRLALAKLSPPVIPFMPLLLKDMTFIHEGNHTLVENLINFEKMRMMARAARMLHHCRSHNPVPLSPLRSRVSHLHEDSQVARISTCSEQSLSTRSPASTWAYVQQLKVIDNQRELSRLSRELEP

[12] = target: Rap guanine nucleotide exchange factor 4 (Homo sapiens) (UniProt Q8WZA2); assay: Confirmatory qHTS for agonist of cAMP-regulated guanine nucleotide exchange factor 4 (EPAC2) (AID 1645884); conditions: EPAC2 GEF activity, Rap1B-BODIPY-GDP fluorescence, percent relative to cAMP agonist control; series mostly up to 154 µM;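 also: nucleotide exchange releases bodipy-GDP from Rap1 and this lowers its fluorescence; nearly all actives have a fitted effect of over 65% in size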
Sequence of Rap guanine nucleotide exchange factor 4 (Homo sapiens) (Q8WZA2 whole entry, looked up): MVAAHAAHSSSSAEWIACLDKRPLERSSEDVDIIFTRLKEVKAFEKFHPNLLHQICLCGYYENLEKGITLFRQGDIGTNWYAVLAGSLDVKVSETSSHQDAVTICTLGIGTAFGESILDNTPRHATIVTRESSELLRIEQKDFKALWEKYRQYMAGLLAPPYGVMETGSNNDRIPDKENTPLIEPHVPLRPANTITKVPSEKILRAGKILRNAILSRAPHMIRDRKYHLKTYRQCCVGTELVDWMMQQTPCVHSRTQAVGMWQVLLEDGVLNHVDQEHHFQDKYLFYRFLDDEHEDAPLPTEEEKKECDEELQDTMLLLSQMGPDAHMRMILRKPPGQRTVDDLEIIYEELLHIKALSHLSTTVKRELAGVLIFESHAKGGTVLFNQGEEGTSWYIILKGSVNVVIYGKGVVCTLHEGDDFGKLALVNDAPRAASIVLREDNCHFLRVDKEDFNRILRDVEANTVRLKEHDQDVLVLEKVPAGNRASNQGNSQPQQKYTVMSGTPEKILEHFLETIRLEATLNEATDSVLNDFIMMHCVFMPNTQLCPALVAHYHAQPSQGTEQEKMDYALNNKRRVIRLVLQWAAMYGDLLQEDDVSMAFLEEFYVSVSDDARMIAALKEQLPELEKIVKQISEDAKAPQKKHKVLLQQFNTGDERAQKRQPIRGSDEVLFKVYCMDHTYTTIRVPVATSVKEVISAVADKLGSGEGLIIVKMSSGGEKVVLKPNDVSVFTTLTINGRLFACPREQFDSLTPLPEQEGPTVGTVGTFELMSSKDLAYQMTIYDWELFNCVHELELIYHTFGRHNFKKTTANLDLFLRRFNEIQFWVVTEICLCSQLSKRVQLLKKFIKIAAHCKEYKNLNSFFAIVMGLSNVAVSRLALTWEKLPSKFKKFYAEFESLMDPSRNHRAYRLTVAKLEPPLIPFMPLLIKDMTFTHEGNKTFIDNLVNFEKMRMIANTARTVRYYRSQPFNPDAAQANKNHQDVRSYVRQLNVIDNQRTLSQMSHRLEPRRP

[13] = target: Rap guanine nucleotide exchange factor 4 (Homo sapiens) (UniProt Q8WZA2); assay: Confirmatory qHTS for antagonist of cAMP-regulated guanine nucleotide exchange factor 4 (EPAC2) (AID 1645885); conditions: EPAC2 Rap1B-BODIPY-GDP exchange fluorescence, biochemical; series mostly up to 114 µM; also: potency is read from the fitted curve at half-maximal effect; nearly all actives have a fitted effect of over 25% in size
[14] = target: Rap guanine nucleotide exchange factor 3 (Homo sapiens) (UniProt O95398); assay: Counterscreen qHTS for antagonist of cAMP-regulated guanine nucleotide exchange factor 3 (EPAC1) (AID 1645888); conditions: Rap1B-BODIPY-GDP nucleotide exchange, fluorescence; series mostly up to 154 µM;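 also: fluorescence loss as bound BODIPY-GDP is released from Rap1B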
Outline: (§1)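 Rap1B-BODIPY-GDP 250 nM + GDP 50 uM; cpds 7-pt, final 9.74 nM–152 uM (activator mode) or from 7.32 nM upwards (inhibitor mode); RT; FI 480/540 nm at 5 and 30 min, then ± cAMP, reread.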

[15] = target: Rap guanine nucleotide exchange factor 3 (Homo sapiens) (UniProt O95398); assay: Counterscreen qHTS for agonist of cAMP-regulated guanine nucleotide exchange factor 3 (EPAC1) (AID 1645889); conditions: EPAC1 Rap1B-BODIPY-GDP exchange, fluorescence; series mostly up to 154 µM; also: nearly all actives have a fitted effect of over 40% in size
Outline: as §1

SMILES: N#C/C(=C\c1ccc(O)c(O)c1)C(=O)NCCCNC(=O)/C(C#N)=C/c1ccc(O)c(O)c1
- outcome [1]: inactive
- Potency [2]: 0.849 µM (active)
- Potency [3]: 1.9 µM (active)
- outcome [4]: inactive

SMILES: COc1cc([C@@H]2c3cc4c(cc3[C@H](O)C3COC(=O)[C@@H]32)OCO4)cc(OC)c1OC (stereo not given in full)
- outcome [5]: inactive
- outcome [6]: inactive

SMILES: Brc1c(Br)c(Br)c2n[nH]nc2c1Br
- Potency [7]: 5.01 µM (active)
- Potency [8]: 25.9 µM (active)
- Potency [9]: 28.2 µM (active)

SMILES: NC1C=CC=C(C(=O)O)C1 (stereo not given)
- Potency [10]: 1.12 µM (active)

SMILES: CC(C)COC(=O)c1ccccc1C(=O)OCC(C)C
- outcome [11]: inactive
- outcome [12]: inactive
- Potency [13]: 37.9 µM (active)
- outcome [14]: inactive
- outcome [15]: inactive
